Results taken from PubChem BioAssay (Tox21).
Results filed as inconclusive are left out. The source made the active and inactive calls. Calls come from the whole dose curve.

experiment: qHTS assay for small molecule agonists of the p53 signaling pathway (AID 651631); settings: HCT-116 p53RE-bla reporter, beta-lactamase FRET ratio, 16 h; series mostly up to 73.3 µM; note: nearly all actives have a fitted effect of over 15% in size
Source text: U.S. Tox21 Program National Center for Advancing Translational Sciences [NCATS] NIH Chemical Genomics Center [NCGC] U.S. Environmental Protection Agency [EPA] National Institutes of Environmental Health Sciences [NIEHS] National Toxicology Program [NTP] U.S. Food and Drug Administration [FDA] Tox21 Assay Overview: p53, a tumor suppressor protein, is activated following cellular insult, including DNA damage and other cellular stresses. The activation of p53 regulates cell fate by inducing DNA repair, cell cycle arrest, apoptosis, or cellular senescence. The activation of p53, therefore, is a good indicator of DNA damage and other cellular stresses. The CellSensor p53RE-bla HCT-116 cell line (Invitrogen) contains a stably integrated beta-lactamase reporter gene under control of the p53 response elements. The activation of the reporter gene under culture conditions can be detected by fluorescence intensity. This cell line was used to screen the Tox21 compound library in a 1536-well plate format and to identify agonists that activate the p53 signaling pathway.
Tox21 Assay Protocol Summary: The p53RE-bla cells were dispensed at 4,000 cells/5 ul/well in 1536-well black wall/clear bottom plates using a Multidrop dispenser. After the assay plates were incubated at a 37 C/5% CO2 incubator for 5 hours, 23 nL of compounds dissolved in DMSO, positive controls or DMSO only was transferred to the assay plate by a pin tool. The plates were incubated at 37 C for 16 hours. After 1 uL of LiveBLAzerTM B/G FRET substrate was added using a Flying Reagent Dispenser, the plates were incubated at room temperature for 2 hours, and fluorescence intensity was measured by an Envision plate reader.

Compound | outcome
CC(=O)OCCOC(C)=O | inactive
O=C(OCC1CCC2OC2C1)C1CCC2OC2C1 (stereo not given) | inactive
CSc1ccc(Cl)cc1 | inactive
COCCCN | inactive
NCCN1CCNCC1 | inactive
CC(=O)c1ccc(O)cc1 | inactive
CCCCCCCC=O | inactive
Cc1ccc(S(=O)(=O)N=C=O)cc1 | inactive
CCCOC(=O)c1ccccc1 | inactive
Brc1ccc(Br)c(Br)c1 | inactive
CCOCC(=O)O | inactive
CC(C)=CCl | inactive
CCCCCC(=O)O | inactive
O=C(O)c1ccc(S(=O)(=O)N(Cl)Cl)cc1 | inactive
C=CC[N+](C)(C)CC=C | inactive
CCCCCCCCCCCC(=O)OC | inactive
CCCCCCCCCCCCCCCC(=O)OC(C)C | inactive
C=CC(C)CCCC(C)(C)O (stereo not given) | inactive
CC(CCl)OP(=O)(OC(C)CCl)OC(C)CCl (stereo not given) | inactive
CCc1ccccc1CC | inactive

Compound | outcome
Cc1ccc(C(C)C)c(O)c1 | inactive
CN/C(=C\[N+](=O)[O-])NCCSCc1csc(CN(C)C)n1 | inactive
Clc1ccccn1 | inactive
CCNc1cccc(C)c1 | inactive
C=C(C)CNCC | inactive
CCOC(=O)n1ccn(C)c1=S | inactive
CCCCCCCCCCO | inactive
COC(=O)c1cccnc1 | inactive
c1ccc2c(c1)Cc1ccccc1-2 | inactive
COc1ccccc1OCC(O)CO (stereo not given) | inactive
CC(C)CCCCCCCOC(=O)CCCCC(=O)OCCCCCCCC(C)C | inactive
CC(C)OP(=O)(CP(=O)(OC(C)C)OC(C)C)OC(C)C | inactive
CC(O)CC(C)(C)O (stereo not given) | inactive
COc1cc(OC)c(C(=O)CCCN2CCCC2)c(OC)c1 | inactive
CCCCCCCCCCN | inactive
CC(=O)CCC=C(C)C | inactive
C[C@]12CC[C@@H]3c4ccc(O)cc4CC[C@H]3[C@@H]1C[C@@H](O)[C@@H]2O | inactive
CN(C)c1ccc(Cc2ccc(N(C)C)cc2)cc1 | inactive
CC(C)OC(=O)COc1ccc(Cl)cc1Cl | inactive
CCCCCCO | inactive
